From PubChem BioAssay (NCI) come the findings set out here.

Experiment [1] can be described thus: NCI Yeast Anticancer Drug Screen. Data for the rad50 strain (AID 155).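 Also: 0% = growth of vehicle-only cultures of the same strain.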 The settings on record: S. cerevisiae rad50 strain growth inhibition, stronger effect = higher value. A digest of the protocol: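 Genetically altered yeast (DNA repair pathway); compound treatment; growth inhibition vs vehicle ctrl.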
Experiment [2] can be described thus: NCI Yeast Anticancer Drug Screen. Data for the mec2-1 strain (AID 157). Particulars: S. cerevisiae mec2-1 strain, stronger effect = higher value. The essentials: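 Test agents were screened against the mec2-1 yeast strain, with defined DNA repair or cell cycle alteration. Growth was scored as inhibition against vehicle-only controls.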
The nature of experiment [3]: NCI Yeast Anticancer Drug Screen. Data for the sgs1 mgt1 strain (AID 161).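 Also: 0% = growth of cultures given vehicle only.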 The settings on record: S. cerevisiae sgs1 mgt1 strain, stronger effect = higher value. The essentials: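 Inhibition of yeast growth, normalised to vehicle-treated controls, is reported for a strain bearing genetic alterations in DNA damage repair.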
A short description of experiment [4]: NCI Yeast Anticancer Drug Screen. Data for the cln2 rad14 strain (AID 165).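 Also: 0% = growth equal to vehicle treated cultures.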 Particulars: S. cerevisiae cln2 rad14 strain, stronger effect = higher value. The essentials: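 Growth of compound-exposed yeast (cln2 rad14 genotype) measured and expressed as inhibition relative to vehicle.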
The nature of experiment [5]: NCI Yeast Anticancer Drug Screen. Data for the bub3 strain (AID 167). Particulars: S. cerevisiae bub3 mutant strain, stronger effect = higher value. The essentials:
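Yeast carrying a defined mutation is treated with each compound, and growth is compared with that of vehicle-exposed cells to give inhibition.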

Experiment [6] is described as follows: NCI Yeast Anticancer Drug Screen. Data for the mlh1 rad18 strain (AID 175). Particulars: S. cerevisiae mlh1 rad18 strain growth inhibition, stronger effect = higher value. A digest of the protocol: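 In this whole-cell yeast screen, a strain with altered DNA damage repair is challenged with compound, and its growth is measured against matched vehicle-treated controls.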

The mark [7] stands for this setting: at 5.0 µM (retest, dose inferred, filed as 0.5).
[8] abbreviates: at 50.0 µM (retest, dose inferred, filed as 5.0).

This is part of a sample that, as a whole, favours compounds with a hit. Of some 79,000 tested, about 15% had one in any assay. Unmarked numbers belong to inactive results. Active and inactive are the calls of the source. Rule as the data show it: active = growth inhibition above about 70%; inactive = the rest.

Turning to `Cc1cc(Cc2cccc(Cl)c2)ccc1O`, the growth inhibition in experiment [1] (setting [7]) was -8%; in experiment [1] (setting [8]) it was 99% (active); in experiment [1] (at 50.0 µM), 99.5% (active); in experiment [2] (setting [7]) it was -34%; in experiment [2] (setting [8]), 99% (active); in experiment [2] (at 50.0 µM), 99.7% (active). Besides, the growth inhibition in experiment [3] (setting [7]) is -2%; in experiment [3] (setting [8]) it was 99% (active); in experiment [3] (at 50.0 µM), 99.3% (active); in experiment [4] (setting [7]) it was -21%; in experiment [4] (setting [8]), 99% (active); in experiment [4] (at 50.0 µM), 99.4% (active). The growth inhibition was -20% in experiment [5] (setting [7]); 99% (active) in experiment [5] (setting [8]); 99.6% (active) in experiment [5] (at 50.0 µM); -8% in experiment [6] (setting [7]); 99% (active) in experiment [6] (setting [8]); 99.5% (active) in experiment [6] (at 50.0 µM).
As for `CC1CCC2(CC1)NC1=C(CC(C)CC1)C1=C2CC(C)CC1` (configuration not stated), the growth inhibition in experiment [1] (setting [7]) was 46%; in experiment [1] (setting [8]) it was 87% (active); in experiment [1] (at 50.0 µM) it was 3.8%; in experiment [2] (setting [7]), 28%; in experiment [2] (setting [8]) it was 85% (active); in experiment [2] (at 50.0 µM) it was -29.6%. The growth inhibition in experiment [3] (setting [7]) was -1%; in experiment [3] (setting [8]), 27%; in experiment [3] (at 50.0 µM) it was -21.9%; in experiment [4] (setting [7]), 14%; in experiment [4] (setting [8]) it was 26%; in experiment [4] (at 50.0 µM) it was 13.2%. Moreover, the growth inhibition in experiment [5] (setting [7]) was -16%; in experiment [5] (setting [8]), 17%; in experiment [5] (at 50.0 µM) it was -4.4%; in experiment [6] (setting [7]) it was 32%; in experiment [6] (setting [8]), 89% (active); in experiment [6] (at 50.0 µM) it was 10.4%.
On to `Cc1noc(NS(=O)(=O)c2ccc(NCc3c4ccccc4nc4cc(Cl)ccc34)cc2)c1C`, for which the growth inhibition in experiment [1] (setting [7]) is 4%; in experiment [1] (setting [8]) it was -13%; in experiment [1] (at 50.0 µM) it was 98.5% (active); in experiment [2] (setting [7]) it was 4%; in experiment [2] (setting [8]), -7%; in experiment [2] (at 50.0 µM) it was 98.9% (active). Besides, the growth inhibition in experiment [3] (setting [7]) is 5%; in experiment [3] (setting [8]) it was -6%; in experiment [3] (at 50.0 µM) it was 98.5% (active); in experiment [4] (setting [7]) it was 1%; in experiment [4] (setting [8]), -3%; in experiment [4] (at 50.0 µM), 98.2% (active). Moreover, the growth inhibition in experiment [5] (setting [7]) is 9%; in experiment [5] (setting [8]), -3%; in experiment [5] (at 50.0 µM), 98.2% (active); in experiment [6] (setting [7]), 3%; in experiment [6] (setting [8]) it was -5%; in experiment [6] (at 50.0 µM), 98.3% (active).
For the molecule `CCCCCCCCCCCCOC(=O)CC1CC(C(C)=O)C1(C)C` (configuration not stated), the growth inhibition in experiment [1] (setting [7]) was 2%; in experiment [1] (setting [8]), -9%; in experiment [1] (at 50.0 µM) it was 18.5%; in experiment [2] (setting [7]), 0%; in experiment [2] (setting [8]) it was -7%; in experiment [2] (at 50.0 µM) it was -20.8%. The growth inhibition in experiment [3] (setting [7]) is 0%; in experiment [3] (setting [8]), -7%; in experiment [3] (at 50.0 µM), 24.1%; in experiment [4] (setting [7]), 1%; in experiment [4] (setting [8]), -8%; in experiment [4] (at 50.0 µM) it was 84.3% (active). The growth inhibition in experiment [5] (setting [7]) was -3%; in experiment [5] (setting [8]), -13%; in experiment [5] (at 50.0 µM), 11.2%; in experiment [6] (setting [7]), 25%; in experiment [6] (setting [8]), -4%; in experiment [6] (at 50.0 µM), 41.2%.
`COc1ccc2c(c1)C1(C)CCCC(C)(C(=O)O)C1C(Br)C2=O` (configuration not stated): the growth inhibition in experiment [1] (setting [7]) is 6%; in experiment [1] (setting [8]), 91% (active); in experiment [1] (at 50.0 µM), 69.8%; in experiment [2] (setting [7]), 20%; in experiment [2] (setting [8]) it was 98% (active); in experiment [2] (at 50.0 µM), 46.6%. Also, the growth inhibition is -12% in experiment [3] (setting [7]); 97% (active) in experiment [3] (setting [8]); 84% (active) in experiment [3] (at 50.0 µM); -8% in experiment [4] (setting [7]); 96% (active) in experiment [4] (setting [8]); 37.4% in experiment [4] (at 50.0 µM). The growth inhibition in experiment [5] (setting [7]) was 6%; in experiment [5] (setting [8]), 96% (active); in experiment [5] (at 50.0 µM), 35.2%; in experiment [6] (setting [7]) it was 21%; in experiment [6] (setting [8]), 96% (active); in experiment [6] (at 50.0 µM), 72.2% (active).
In the case of `O=C(COc1ccc2ccccc2c1)NC1c2ccccc2Oc2ccccc21`, the growth inhibition in experiment [1] (setting [7]) is 77% (active); in experiment [1] (setting [8]), 93% (active); in experiment [1] (at 50.0 µM), 74.2% (active); in experiment [2] (setting [7]) it was 91% (active); in experiment [2] (setting [8]) it was 97% (active); in experiment [2] (at 50.0 µM), 17.4%. Further, the growth inhibition in experiment [3] (setting [7]) is 95% (active); in experiment [3] (setting [8]), 97% (active); in experiment [3] (at 50.0 µM), 69.3%; in experiment [4] (setting [7]), 98% (active); in experiment [4] (setting [8]) it was 94% (active); in experiment [4] (at 50.0 µM), 12%. In addition, the growth inhibition is 92% (active) in experiment [5] (setting [7]); 96% (active) in experiment [5] (setting [8]); 15.6% in experiment [5] (at 50.0 µM); 82% (active) in experiment [6] (setting [7]); 96% (active) in experiment [6] (setting [8]); 63% in experiment [6] (at 50.0 µM).
Consider `CCCN(CCC)C(=S)N/N=C/c1cccc(C)n1`, for which the growth inhibition in experiment [1] (setting [7]) was -8%; in experiment [1] (setting [8]) it was 100% (active); in experiment [1] (at 50.0 µM), 90.3% (active); in experiment [2] (setting [7]) it was -33%; in experiment [2] (setting [8]), 99% (active); in experiment [2] (at 50.0 µM) it was 93.2% (active). Also, the growth inhibition in experiment [3] (setting [7]) was -40%; in experiment [3] (setting [8]) it was 98% (active); in experiment [3] (at 50.0 µM), 92.8% (active); in experiment [4] (setting [7]), -9%; in experiment [4] (setting [8]), 100% (active); in experiment [4] (at 50.0 µM), 93.1% (active). For the same molecule, the growth inhibition in experiment [5] (setting [7]) was -32%; in experiment [5] (setting [8]), 100% (active); in experiment [5] (at 50.0 µM) it was 92.5% (active); in experiment [6] (setting [7]) it was -8%; in experiment [6] (setting [8]) it was 99% (active); in experiment [6] (at 50.0 µM), 89.7% (active).
On to `CC(Nc1ccc(Cl)c(Cl)c1)c1ccncc1` (configuration not stated), for which the growth inhibition in experiment [1] (setting [7]) is 1%; in experiment [1] (setting [8]) it was 98% (active); in experiment [1] (at 50.0 µM), 85.8% (active); in experiment [2] (setting [7]), -36%; in experiment [2] (setting [8]), 95% (active); in experiment [2] (at 50.0 µM), 85.8% (active). Besides, the growth inhibition in experiment [3] (setting [7]) was -26%; in experiment [3] (setting [8]) it was 98% (active); in experiment [3] (at 50.0 µM), 79.8% (active); in experiment [4] (setting [7]), 32%; in experiment [4] (setting [8]) it was 98% (active); in experiment [4] (at 50.0 µM), 83.9% (active). Also, the growth inhibition was -47% in experiment [5] (setting [7]); 99% (active) in experiment [5] (setting [8]); 86% (active) in experiment [5] (at 50.0 µM); -1% in experiment [6] (setting [7]); 98% (active) in experiment [6] (setting [8]); 82.6% (active) in experiment [6] (at 50.0 µM).
Turning to `CC(=O)Nc1ccc2c(c1)Cc1cccc(F)c1-2`, the growth inhibition was 11% in experiment [1] (setting [7]); 14% in experiment [1] (setting [8]); 70.3% (active) in experiment [1] (at 50.0 µM); 6% in experiment [2] (setting [7]); 5% in experiment [2] (setting [8]); 17.7% in experiment [2] (at 50.0 µM). For the same molecule, the growth inhibition in experiment [3] (setting [7]) is 14%; in experiment [3] (setting [8]), 3%; in experiment [3] (at 50.0 µM), 22.4%; in experiment [4] (setting [7]), 29%; in experiment [4] (setting [8]), 7%; in experiment [4] (at 50.0 µM), 9.1%. Moreover, the growth inhibition is 17% in experiment [5] (setting [7]); 8% in experiment [5] (setting [8]); 61.9% in experiment [5] (at 50.0 µM); -2% in experiment [6] (setting [7]); 1% in experiment [6] (setting [8]); 32.1% in experiment [6] (at 50.0 µM).
